# Assay outcomes (PubChem BioAssay)
# This is a sample that favours compounds with a hit; in the whole collection about 3.3% have one here.
# CASP6 VEID inh – caspase-6 (human) enzyme inhibition. inhibition, % at 12.5 µM. purified caspase-6, Z-VEID-R110 cleavage fluorescence. 350,000 tested, 0.53% active. P55212;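 active means mean inhibition across replicates at least about 35%, with every replicate also reaching that limit, limit read from the data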;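 further: 0% = median of neutral control wells and 100% = no fluorescence left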
# SIRT5 block – sirtuin-5 (human) deacylase inhibition | Q9NXA8 | Purified SirT5, succinyl-peptide AMC, trypsin-coupled fluorescence | inhibition, % at 15 µM | 330,000 tested, 1.1% active | AID 652115; in the data active means inhibition above about 15%
# Target sequence (Q9NXA8 whole entry, looked up): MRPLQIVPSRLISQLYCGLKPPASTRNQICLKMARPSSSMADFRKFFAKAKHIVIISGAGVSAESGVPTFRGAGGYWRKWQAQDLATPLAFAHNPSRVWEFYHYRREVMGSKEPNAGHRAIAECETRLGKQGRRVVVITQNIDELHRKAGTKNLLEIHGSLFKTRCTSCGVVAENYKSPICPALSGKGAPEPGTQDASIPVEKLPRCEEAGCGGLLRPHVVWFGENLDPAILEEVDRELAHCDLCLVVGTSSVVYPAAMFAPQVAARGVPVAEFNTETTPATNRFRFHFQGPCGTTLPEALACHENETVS
# FGF22 binding-1 – shifts melting point of recombinant human FGF22; AID 651658; Q9HCT0; recombinant FGF22 thermal shift, SYPRO orange fluorescence; percent of sucrose octasulfate shift, DMSO zero; 340,000 tested, 1.5% active; activity (Tm shift, normalised), % at 9.99 µM;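 active means mean Tm shift, scaled 0 neutral to 100 positive control, at about 1.3% or above, every replicate too, limit read from the data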
# Target sequence (Q9HCT0 whole entry, looked up): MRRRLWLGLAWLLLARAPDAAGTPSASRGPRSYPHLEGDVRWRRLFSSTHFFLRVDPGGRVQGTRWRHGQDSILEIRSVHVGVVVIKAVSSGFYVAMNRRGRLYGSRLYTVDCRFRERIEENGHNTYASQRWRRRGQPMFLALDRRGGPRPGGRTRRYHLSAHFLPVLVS
# ERAP1 HTS inh – blocks human ERAP1 aminopeptidase activity; Q9NZ08; recombinant ERAP1, Leu-AMC fluorescence, 60 min; inhibition, % at 10.7 µM; 340,000 tested, 0.15% active; AID 652197;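 active means mean replicate inhibition of at least 30%, or all replicates individually reaching that 30% level; inactive means mean below 30% and not every replicate reaching it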;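 further: 0% = neutral control wells and 100% = L-leucinethiol positive control wells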
# GSIS activator – primary screen for activators of insulin secretion dependent on glucose, INS-1E cells, GLuc reporter luminescence; INS-1E GLuc reporter insulin secretion, 2-3 h; activation, % at 16.6 µM; 370,000 tested, 0.61% active;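 active means lowest replicate activation of at least 40%, so every replicate reaches that level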;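 further: 0% = median of neutral control wells and 100% = median of IBMX positive control wells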
# FGF22 binding-2 – binders of human FGF22 by thermal shift | 1,000 tested, 2% active | AID 720646 | thermal shift activity, °C (ΔTm) at 38 µM | shares compounds with FGF22 binding-1 | recombinant FGF22 thermal shift, SYPRO orange fluorescence;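 active means fitted rise in melting shift crosses a set limit at or below the top valid dose tested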
# SYPRO no-protein – counter-screen for FGF22 binders: compound-only thermal shift, no protein; compound-only SYPRO orange thermal shift counter-screen; AC50, µM (highest dose often 38 µM); shares compounds with FGF22 binding-1; 1,000 tested, 2% active;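 active means rising signal whose fitted curve reaches the 0.54 level within the top valid dose, showing a melting point, actives reach about 13 µM in these data; inactive means the rest, including activity in the opposite direction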; further: value is where the raw curve crosses a fixed level and not half-maximal
# Active calls of the source: *; i = inactive; nt = no result shown; [ ] = dose if it differs, or a comment.
SMILES,CASP6 VEID inh,SIRT5 block,FGF22 binding-1,ERAP1 HTS inh,GSIS activator,FGF22 binding-2,SYPRO no-protein
COCC(=O)Nc1ccc2c(c1)[C@H]1C[C@@H](CC(=O)NCc3ccccn3)O[C@H](CO)[C@H]1O2,2.3,10.9,1.3*,3.1,15.3,-0.032,i
Cc1ccc(S(=O)(=O)Nc2ccc3c(c2)C(=O)N([C@@H](C)CO)C[C@H](C)[C@@H](CN(C)CC2CCCCC2)O3)cc1,-5.6,3.5,1.5*,-1.5,-7.4,0.155[42 µM],i
CC=Cc1ccc2n(c1=O)C[C@@H]1[C@@H](CO)[C@H](C(=O)NCCC)N(Cc3cccc(F)c3)[C@H]21 (mixture of isomers),-1.0,-6.2,0.0,2.8,-2.3,nt,nt
O=C(O)C[C@@H]1C[C@H]2c3cc(NC(=O)Nc4ccc(C(F)(F)F)cc4)ccc3O[C@H]2[C@@H](CO)O1,4.7,5.5,23.3*,-1.7,7.9,-0.169,i
COc1ccc(C(C)(NC(C)=O)c2nc(-c3ccncc3)cs2)cc1 (centres undefined),-3.6,nt,18.1*,2.3,-7.8,0.046,i
Cn1cnc(CCNC(=O)C[C@H]2CC[C@@H]3[C@H](COC[C@H](O)CN3C(=O)Nc3ccc(Cl)cc3)O2)c1,1.1,0.2,0.0,0.4,-5.8,nt,nt
O=C(N/N=C/c1c[nH]c2ccc(Br)cc12)C1CC1,2.8,nt,2.2*,-0.6,-22.2,-0.072,i
COc1ccc(S(=O)(=O)Nc2cc3c4c(c2)CCN4C(=O)CC3)cc1OC,0.4,-8.5,11.7*,2.5,16.7,-0.008,i
C[C@H](CO)N1C[C@H](C)[C@H](CN(C)S(=O)(=O)c2ccc(F)cc2)Oc2c(NC(=O)Nc3ccc(C(F)(F)F)cc3)cccc2C1=O,0.9,4.4,-0.3,-0.5,-6.5,nt,nt
CCc1ccc(NC(=O)COc2coc(CN3CCN(c4ccccc4)CC3)cc2=O)cc1,4.4,-0.3,2.6*,-0.6,15.7,0.133,i
Cc1cc(C)n(-c2ccc(C(=O)Nc3cc(S(=O)(=O)N(C)C)ccc3Cl)cc2)n1,nt,nt,nt,nt,-11.2,nt,nt
C[C@@H]1CN([C@@H](C)CO)C(=O)c2cc(NS(C)(=O)=O)ccc2O[C@@H]1CN(C)Cc1ccc2c(c1)OCO2,-3.4,-1.1,1.9*,3.5,7.4,-0.115,i
CCn1c2ccccc2c2cc(/C=N/NC(=O)c3ccncc3)ccc21,-6.1,5.6,1.5*,-3.9,-6.0,0.13,i
CC(C)CNC(=O)COc1ncnc2sccc12,-1.8,0.6,0.5,0.3,11.9,nt,nt
C[C@@H]1CN([C@H](C)CO)S(=O)(=O)c2ccc(-c3ccncc3)cc2O[C@@H]1CN(C)C(=O)c1cccc(F)c1,-0.8,0.1,-0.1,-2.9,25.0,nt,nt
C[C@@H]1CN([C@H](C)CO)C(=O)c2cc(NC(=O)c3ccccc3)ccc2O[C@@H](C)CCCCO[C@H]1CN(C)C(=O)NC1CCCCC1,nt,nt,0.1,nt,-27.4,nt,nt
Cc1ccc(S(=O)(=O)N(C)C[C@H]2Oc3ncc(Br)cc3C(=O)N([C@@H](C)CO)C[C@@H]2C)cc1,4.4,5.8,0.1,-2.7,-21.4,nt,nt
C[C@@H]1CN([C@H](C)CO)C(=O)Cc2cc(N(C)C)ccc2O[C@@H]1CN(C)Cc1ccc(Cl)c(Cl)c1,1.1,2.9,39.9*,0.8,16.5,nt,i
COc1cc(/C=N/NC(=O)c2ccncc2)ccc1OCC(=O)Nc1cccc([N+](=O)[O-])c1,0.7,1.5,1.9*,1.7,19.1,-0.027,i
Cc1ccc(S(=O)(=O)N(C)C[C@H]2Oc3ncc(Br)cc3C(=O)N([C@@H](C)CO)C[C@H]2C)cc1,6.6,-2.5,5.3*,0.2,23.0,0.113[42 µM],i
COc1ccccc1N(C)S(=O)(=O)c1ccc(C(=O)Nc2ccc(C(N)=O)cc2)cc1,1.4,-3.4,1.7*,2.0,2.8,-0.094,i
C[C@@H]1CN([C@@H](C)CO)C(=O)c2cccc(NC(=O)Nc3ccc4c(c3)OCO4)c2O[C@@H]1CN(C)Cc1ccc(C(F)(F)F)cc1,-2.0,4.6,-0.2,0.6,-22.1,nt,nt
O=C(C[C@H]1C[C@H]2c3cc(NC(=O)NC4CCCC4)ccc3O[C@H]2[C@@H](CO)O1)NC1CCCC1,-4.0,-8.6,0.3,2.5,1.1,nt,nt
COc1ccc(-c2cc(C(=O)N3CCN(c4ncccn4)CC3)c3ccccc3n2)cc1OC,7.6,2.8,-0.1,2.7,2.2,nt,nt
